# Hit rate of the full screen: of about 39,000 compounds, about 3,300 (8.5%) were called active. This is one part of a sample in which actives are shown more often than they occur.
# Test system: HepG2
# Assay: cytotoxicity call (relative viability < 0.9)
# Details: 10 µM
row,Compound,cytotoxicity call
1,COc1ccc(-c2coc3cc(O)ccc3c2=O)c(OC)c1OC,inactive
2,C[C@H](CO)N1C[C@H](C)[C@H](CN(C)Cc2ccccc2)OCCCC[C@H](C)Oc2ccc(NC(=O)NC3CCCCC3)cc2C1=O,inactive
3,CC[C@H](C)n1ncn(-c2ccc(N3CCN(c4ccc(OC[C@H]5CO[C@](Cn6cncn6)(c6ccc(Cl)cc6Cl)O5)cc4)CC3)cc2)c1=O,inactive
4,CN(CCCCCCCCCCN(C)C(=O)Oc1cccc([N+](C)(C)C)c1)C(=O)Oc1cccc([N+](C)(C)C)c1,inactive
5,C[C@@H]1CN([C@H](C)CO[Si](C)(C)C(C)(C)C)C(=O)c2cc(NC(=O)Nc3ccccc3)ccc2O[C@@H](C)CCCCO[C@H]1CN(C)S(=O)(=O)c1ccc(F)cc1,inactive
6,C[C@@H]1CCCCO[C@@H](CN(C)Cc2ccc(C(F)(F)F)cc2)[C@H](C)CN([C@@H](C)CO)C(=O)c2cc(NC(=O)Nc3ccc(C(F)(F)F)cc3)ccc2O1,inactive
7,COc1ccc(CN(C)C[C@H]2OCCCC[C@H](C)Oc3ccc(NC(=O)Nc4ccc(F)cc4)cc3C(=O)N([C@H](C)CO)C[C@H]2C)cc1,active
8,C[C@H](CO)N1C[C@H](C)[C@@H](CN(C)Cc2ccc(Cl)c(Cl)c2)Oc2ccc(NS(=O)(=O)c3ccc(Cl)cc3)cc2C1=O,active
9,C[C@H]1CCCCO[C@@H](CN(C)Cc2ccccc2)[C@@H](C)CN([C@@H](C)CO)C(=O)c2cc(NC(=O)c3ccccc3)ccc2O1,inactive
10,CCOC(=O)[C@@H](N)Cc1ccccc1,inactive
11,C[C@@H]1CN([C@@H](C)CO)C(=O)c2cccc(NC(=O)C3CC3)c2O[C@@H]1CN(C)Cc1ccc(Oc2ccccc2)cc1,inactive
12,C[C@@H]1CCCCO[C@@H](CN(C)S(=O)(=O)c2ccc(F)cc2)[C@H](C)CN([C@@H](C)CO)C(=O)c2cc(NC(=O)C3CCCCC3)ccc2O1,inactive
13,C[C@@H]1CN([C@H](C)CO)C(=O)c2cccc(NC(=O)C3CCCCC3)c2O[C@H]1CN(C)C(=O)Nc1ccc(C(F)(F)F)cc1,inactive
14,COC(=O)C(CC#Cc1ccc2c(c1)[C@]1(C(=O)N2)[C@H](c2ccccc2OCCO)N2[C@H](c3ccccc3)[C@H](c3ccccc3)OC(=O)[C@H]2[C@@H]1C(=O)N1CCc2cc(OC)c(OC)cc2C1)C(=O)OC,inactive
15,Cn1c(O)cc(=O)n(C)c1=O,inactive
16,C[C@H](CO)N1C[C@H](C)[C@@H](CN(C)Cc2ccc(Oc3ccccc3)cc2)Oc2ccc(NC(=O)CCC(F)(F)F)cc2CC1=O,active
17,COc1ccc(NC(=O)Nc2ccc3c(c2)C(=O)N([C@H](C)CO)C[C@@H](C)[C@@H](CN(C)S(C)(=O)=O)O3)cc1,inactive
18,O=C(O)c1cc2ccc(O)c(=O)c-2c(O)c(O)c1,inactive
19,COc1ccc(NC(=O)Nc2ccc3c(c2)C(=O)N([C@H](C)CO)C[C@@H](C)[C@H](CN(C)S(=O)(=O)c2ccc(Cl)cc2)OCCCC[C@@H](C)O3)cc1,active
20,C[C@@H]1CN([C@@H](C)CO)S(=O)(=O)c2ccc(C#CC(C)(C)O)cc2O[C@H]1CN(C)Cc1ccc(F)cc1,inactive
21,CC1(N)CCN(c2cccnc2NC(=O)c2nc(-c3ncccc3C(F)(F)F)cnc2N)CC1,inactive
22,CC1(C)CC[C@]2(C(=O)O[C@H]3O[C@@H](CO)[C@@H](O)[C@@H](O)[C@@H]3O)CC[C@]3(C)C(=CC[C@H]4[C@@]5(C)C[C@@H](O)[C@H](O[C@H]6O[C@H](C(=O)O)[C@@H](O)[C@@H](O)[C@@H]6O)C(C)(C)[C@@H]5CC[C@]43C)[C@@H]2C1,inactive

row,Compound,cytotoxicity call
1,C[C@@H]1CN([C@H](C)CO)C(=O)Cc2cc(NC(=O)Cn3cnnn3)ccc2O[C@H]1CN(C)C(=O)Nc1ccc2c(c1)OCO2,inactive
2,Cc1ccc(S(=O)(=O)Nc2ccc3c(c2)C(=O)N([C@@H](C)CO)C[C@@H](C)[C@@H](CN(C)Cc2ccc(C(F)(F)F)cc2)OCCCC[C@@H](C)O3)cc1,active
3,C[C@@H]1CN([C@@H](C)CO)C(=O)c2cc(NC(=O)NC3CCCCC3)ccc2O[C@@H](C)CCCCO[C@H]1CN(C)Cc1ccc(Cl)c(Cl)c1,active
4,Cc1ccc(S(=O)(=O)N(C)C[C@H]2Oc3ccc(NC(=O)Nc4cccc5ccccc45)cc3CC(=O)N([C@H](C)CO)C[C@H]2C)cc1,inactive
5,CCOC(=O)c1cccc([C@@H]2CC(=O)N(C(=O)OCc3ccccc3)[C@@H]2C(=O)Nc2cccc3cccnc23)c1,inactive
6,C[C@@H]1CN([C@@H](C)CO)C(=O)c2cccc(NC(=O)c3ccc(-c4nccs4)cc3)c2O[C@H]1CN(C)Cc1ccc(C(F)(F)F)cc1,inactive
7,CN(C)C(=O)CN1C[C@]23CN(Cc4cnn(C)c4)C[C@@H](C[C@@H]2S1(=O)=O)O3,inactive
8,C[C@H](CO)N1C[C@H](C)[C@H](CN(C)C(=O)C2CCCCC2)OCCCC[C@H](C)Oc2ccc(NS(=O)(=O)c3ccccc3)cc2C1=O,inactive
9,Cc1ccc(S(=O)(=O)N(C)C[C@H]2Oc3c(NC(=O)c4ccncc4)cccc3C(=O)N([C@@H](C)CO)C[C@@H]2C)cc1,inactive
10,C[C@@H]1CN([C@@H](C)CO)C(=O)c2cc(NC(=O)Nc3ccc(F)cc3)ccc2O[C@@H](C)CCCCO[C@H]1CN(C)CC1CC1,inactive
11,C[C@H]1CN([C@@H](C)CO)C(=O)c2cc(NS(=O)(=O)c3ccc(Cl)cc3)ccc2O[C@@H]1CN(C)Cc1ccc(-c2ccccc2)cc1,inactive
12,COc1ccc(S(=O)(=O)Nc2ccc3c(c2)C(=O)N([C@H](C)CO)C[C@@H](C)[C@@H](CN(C)Cc2ccc(-c4ccccc4)cc2)O3)cc1,active
13,C[C@H]1CN([C@@H](C)CO)C(=O)c2cccc(NC(=O)Nc3ccc(F)cc3)c2O[C@H]1CN(C)Cc1ccc(Cl)c(Cl)c1,inactive
14,C[C@@H]1CCCCO[C@H](CN(C)C(=O)Nc2cccc3ccccc23)[C@H](C)CN([C@H](C)CO)C(=O)c2cc(NC(=O)C3CCCCC3)ccc2O1,active
15,NC(=O)[C@@]1(CCS(=O)(=O)c2ccccc2)N=C(c2ccc(OCCCO)cc2)O[C@H]1c1ccccc1,inactive
16,C[C@H](CO)N1C[C@H](C)[C@@H](CN(C)S(C)(=O)=O)Oc2c(NC(=O)CCCCCC(=O)Nc3ccccc3N)cccc2C1=O,inactive
17,C[C@@H]1CN([C@H](C)CO)C(=O)c2cc(NC(=O)NC3CCCCC3)ccc2O[C@H]1CN(C)Cc1ccc(Oc2ccccc2)cc1,inactive
18,C[C@@H]1CCCCO[C@@H](CN(C)S(=O)(=O)c2cccs2)[C@@H](C)CN([C@H](C)CO)C(=O)c2cc(NS(=O)(=O)c3cn(C)cn3)ccc2O1,inactive
19,C[C@H](CO)N1C[C@H](C)[C@@H](CN(C)CC2CC2)OCCCC[C@H](C)Oc2ccc(NC(=O)Nc3cccc4ccccc34)cc2C1=O,inactive
20,C[C@H]1CCCCO[C@@H](CN(C)Cc2ccc3c(c2)OCO3)[C@@H](C)CN([C@@H](C)CO)C(=O)c2cc(NC(=O)Nc3ccccc3)ccc2O1,active
21,CC(C)N1C[C@H](CNCc2ccc(Oc3ccccc3)cc2)Oc2c(NC(=O)c3ccncc3)cccc2C1=O,inactive
